Experimental data taken from PubChem BioAssay (EPA / NIEHS).
Records with an inconclusive call do not appear. Active and inactive are the calls of the source. The calls were made as follows, unless noted: active = hit-call score of the fitted dose curve at least 0.9, where 1 is the maximum; inconclusive = response in the unintended direction; inactive = score below 0.9.

Legend:
[1] = ATG_TAL_CIS: Attagene CIS-FACTORIAL HepG2 Assay for human TAL Basal Promoter (AID 2282966; active = hit-call score of the fitted dose curve at least 0.9, where 1 is the maximum; inactive = score below 0.9;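 also: background control endpoint measuring basal TAL promoter reporter mRNA not a specific factor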); conditions: HepG2 Attagene cis-factorial TAL promoter reporter; actives raise or lower the signal
In short: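 Steps: transfect HepG2 with multiple reporter transcription units; dose 24 h; isolate RNA, reverse-transcribe, PCR-amplify, label with 6-FAM, digest with HpaI; resolve by capillary electrophoresis. Bidirectional fitting against DMSO baseline.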

[2] = ATG_TGFb_CIS: Attagene CIS-FACTORIAL HepG2 Assay for human Transforming Growth Factor (TGF) (AID 2282967; active = hit-call score of the fitted dose curve at least 0.9, where 1 is the maximum; inactive = score below 0.9); conditions: HepG2 Attagene CIS TGFb reporter, mRNA transcription; actives raise or lower the signal
In short: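 HepG2 cells transiently transfected with cis-promoter-driven multiplexed reporter units; 24 h compound exposure. Reporter mRNA measured by RT-PCR, 6-FAM labeling, HpaI digestion and capillary electrophoresis; bidirectional fit versus DMSO baseline.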

[3] = ATG_VDRE_CIS: Attagene CIS-FACTORIAL HepG2 Assay for human Vitamin D Receptor Element (VDRE) (AID 2282968; active = hit-call score of the fitted dose curve at least 0.9, where 1 is the maximum; inactive = score below 0.9); conditions: HepG2 VDRE cis-reporter transcription, actives raise or lower the signal
In short: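 HepG2 cells transiently transfected with cis-element reporter units, dosed 24 h; reporter mRNA measured by RT-PCR, 6-FAM labeling, HpaI digestion and capillary electrophoresis. Activity fitted bidirectionally against DMSO baseline.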

[4] = target: X-box-binding protein 1 (Homo sapiens) (UniProt P17861); test: ATG_Xbp1_CIS: Attagene CIS-FACTORIAL HepG2 Assay for human X-box Binding Protein 1 (XBP1) (AID 2282972; active = hit-call score of the fitted dose curve at least 0.9, where 1 is the maximum; inactive = score below 0.9); conditions: HepG2 XBP1 cis-element reporter, Attagene multiplex; actives raise or lower the signal
X-box-binding protein 1 (Homo sapiens), sequence (P17861 whole entry, looked up): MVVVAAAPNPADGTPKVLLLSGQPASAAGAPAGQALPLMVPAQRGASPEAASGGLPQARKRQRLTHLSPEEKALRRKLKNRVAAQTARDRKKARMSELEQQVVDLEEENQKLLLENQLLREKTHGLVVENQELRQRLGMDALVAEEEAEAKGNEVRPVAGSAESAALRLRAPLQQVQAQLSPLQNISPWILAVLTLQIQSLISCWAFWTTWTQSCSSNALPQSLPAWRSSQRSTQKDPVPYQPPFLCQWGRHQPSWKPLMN
In short: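 HepG2 cells transiently transfected with cis-regulated multiple reporter transcription units; endogenous transcription factor activity measured 24 hours after chemical dosing. Reporter mRNA quantified by RT-PCR, 6-FAM primer extension, HpaI digestion and capillary electrophoresis; bidirectional fitting versus DMSO.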

[5] = ATG_M_19_TRANS: Attagene TRANS-FACTORIAL HepG2 Assay for M19 Transcription Factor (Internal Marker) (AID 2282974); conditions: HepG2 Attagene TRANS-FACTORIAL M19 internal marker reporter
In short: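 Using RT-PCR and capillary electrophoresis, reporter mRNA from transiently transfected human HepG2 cells was quantified following 24 h exposure; activity was fitted in the positive direction against DMSO.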

[6] = ATG_Hpa5_TRANS: Attagene TRANS-FACTORIAL HepG2 Assay for human GAL4-Hpa5 Hepatocyte Transcription Factor Basal Promoter (AID 2282975); conditions: HepG2 Attagene GAL4-Hpa5 transcription reporter;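 also: hits are increases in reporter mRNA over DMSO baseline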
In short: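 Basal-promoter GAL4 background control within the HepG2 trans-factorial panel of transiently transfected reporter units. Reporter mRNA is measured 24 h after dosing by RT-PCR and capillary electrophoresis, fitted for gain of signal versus DMSO.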

[7] = target: Estrogen-related receptor gamma (Homo sapiens) (UniProt P62508); test: ATG_ERRg_TRANS: Attagene TRANS-FACTORIAL HepG2 Assay for human Estrogen-Related Receptor gamma (ERRg) (AID 2282977); conditions: HepG2 Attagene TRANS reporter, ERRg transactivation;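 also: hits increase reporter signal over DMSO so potencies reflect activators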
Estrogen-related receptor gamma (Homo sapiens), sequence (P62508 whole entry, looked up, the tested form may be a part): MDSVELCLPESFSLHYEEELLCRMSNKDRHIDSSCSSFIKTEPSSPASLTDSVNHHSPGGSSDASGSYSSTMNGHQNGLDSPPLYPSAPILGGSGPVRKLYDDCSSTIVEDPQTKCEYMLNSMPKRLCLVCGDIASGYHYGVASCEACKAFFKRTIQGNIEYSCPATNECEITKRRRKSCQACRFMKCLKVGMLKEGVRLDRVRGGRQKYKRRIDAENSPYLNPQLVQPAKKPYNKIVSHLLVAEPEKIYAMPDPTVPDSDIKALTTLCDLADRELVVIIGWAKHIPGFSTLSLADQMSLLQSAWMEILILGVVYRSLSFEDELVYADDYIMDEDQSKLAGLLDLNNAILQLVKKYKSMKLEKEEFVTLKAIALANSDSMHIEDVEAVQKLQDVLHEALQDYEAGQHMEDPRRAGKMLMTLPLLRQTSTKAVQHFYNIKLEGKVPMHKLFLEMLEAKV
In short: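 HepG2 cells transiently transfected with multiplexed GAL4-UAS reporter units and chimeric NR-Gal4 constructs were exposed to test chemicals for 24 h. Reporter mRNA was measured by RT-PCR, 6-FAM primer extension, HpaI digestion and capillary electrophoresis; gain-of-signal versus DMSO.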

[8] = target: Glucocorticoid receptor (Homo sapiens) (UniProt P04150); test: ATG_GR_TRANS: Attagene TRANS-FACTORIAL HepG2 Assay for human Glucocorticoid Receptor (GR) (AID 2282978); conditions: HepG2 Attagene TRANS GR reporter, mRNA transcription;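 also: activators score as hits since higher reporter transcript over DMSO is fitted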
Glucocorticoid receptor (Homo sapiens), sequence (P04150 whole entry, looked up, the tested form may be a part): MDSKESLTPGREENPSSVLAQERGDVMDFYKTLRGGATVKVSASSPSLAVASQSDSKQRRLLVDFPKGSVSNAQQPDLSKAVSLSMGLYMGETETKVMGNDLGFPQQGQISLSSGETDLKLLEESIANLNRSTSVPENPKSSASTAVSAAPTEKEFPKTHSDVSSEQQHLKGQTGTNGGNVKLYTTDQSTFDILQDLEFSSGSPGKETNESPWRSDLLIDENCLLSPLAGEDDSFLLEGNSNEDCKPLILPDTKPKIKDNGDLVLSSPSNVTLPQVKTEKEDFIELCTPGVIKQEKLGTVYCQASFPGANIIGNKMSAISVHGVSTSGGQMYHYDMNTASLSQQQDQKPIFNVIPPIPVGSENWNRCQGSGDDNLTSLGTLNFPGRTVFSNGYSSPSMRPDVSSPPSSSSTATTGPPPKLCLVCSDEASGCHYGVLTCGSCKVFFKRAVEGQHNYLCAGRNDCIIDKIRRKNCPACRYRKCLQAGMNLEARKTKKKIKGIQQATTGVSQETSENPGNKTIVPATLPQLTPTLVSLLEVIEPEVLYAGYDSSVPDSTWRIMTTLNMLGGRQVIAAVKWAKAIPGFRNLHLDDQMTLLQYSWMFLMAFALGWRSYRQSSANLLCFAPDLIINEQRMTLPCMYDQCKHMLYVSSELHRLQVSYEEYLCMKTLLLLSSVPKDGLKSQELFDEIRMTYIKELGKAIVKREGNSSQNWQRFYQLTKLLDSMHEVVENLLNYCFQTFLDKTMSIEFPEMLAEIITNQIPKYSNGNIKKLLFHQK
In short: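 Exogenous NR-GAL4 fusion activity was assessed through induced GAL4-UAS reporter transcripts in transfected human HepG2 cells, quantified after 24 h by RT-PCR and fluorescent capillary electrophoresis with DMSO as baseline.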

[9] = target: Oxysterols receptor LXR-alpha (Homo sapiens) (UniProt Q13133); test: ATG_LXRa_TRANS: Attagene TRANS-FACTORIAL HepG2 Assay for human Liver X Receptor alpha (LXRa) (AID 2282980); conditions: HepG2 Attagene TRANS reporter, LXRa transactivation
Oxysterols receptor LXR-alpha (Homo sapiens), sequence (Q13133 whole entry, looked up, the tested form may be a part): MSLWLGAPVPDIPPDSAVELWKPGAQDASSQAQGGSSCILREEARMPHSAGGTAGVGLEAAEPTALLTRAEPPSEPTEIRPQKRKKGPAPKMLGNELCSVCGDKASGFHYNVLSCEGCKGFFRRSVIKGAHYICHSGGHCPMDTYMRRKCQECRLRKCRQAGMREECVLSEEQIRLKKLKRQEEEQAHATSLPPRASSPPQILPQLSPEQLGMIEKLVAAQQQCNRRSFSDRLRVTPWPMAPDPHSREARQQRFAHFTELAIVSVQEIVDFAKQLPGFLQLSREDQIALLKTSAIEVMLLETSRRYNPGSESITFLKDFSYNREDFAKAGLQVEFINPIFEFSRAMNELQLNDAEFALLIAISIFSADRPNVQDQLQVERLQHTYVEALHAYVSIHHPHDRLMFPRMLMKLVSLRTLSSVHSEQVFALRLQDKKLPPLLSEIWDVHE
In short: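 In this multiplexed TRANS system, compounds act on HepG2 cells carrying GAL4-UAS reporter units and a receptor-GAL4 fusion for 24 h. Induced reporter RNA is amplified, fluorescently labelled and sized by capillary electrophoresis, with DMSO as baseline.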

[10] = target: Oxysterols receptor LXR-beta (Homo sapiens) (UniProt P55055); test: ATG_LXRb_TRANS: Attagene TRANS-FACTORIAL HepG2 Assay for human Liver X Receptor beta (LXRb) (AID 2282981); conditions: HepG2 Attagene TRANS GAL4-LXRb reporter, mRNA
Oxysterols receptor LXR-beta (Homo sapiens), sequence (P55055 whole entry, looked up, the tested form may be a part): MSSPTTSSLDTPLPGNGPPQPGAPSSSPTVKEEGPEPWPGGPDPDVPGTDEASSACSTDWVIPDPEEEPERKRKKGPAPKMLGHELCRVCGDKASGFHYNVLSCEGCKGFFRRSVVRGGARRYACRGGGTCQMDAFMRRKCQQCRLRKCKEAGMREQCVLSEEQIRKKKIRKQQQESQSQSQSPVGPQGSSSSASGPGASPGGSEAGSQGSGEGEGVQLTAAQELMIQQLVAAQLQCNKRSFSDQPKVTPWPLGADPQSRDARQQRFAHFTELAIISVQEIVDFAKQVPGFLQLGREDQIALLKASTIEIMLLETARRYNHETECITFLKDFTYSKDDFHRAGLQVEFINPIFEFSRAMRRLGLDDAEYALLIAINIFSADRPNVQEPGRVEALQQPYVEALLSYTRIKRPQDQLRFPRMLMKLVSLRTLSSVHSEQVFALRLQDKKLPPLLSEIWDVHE
In short: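 HepG2 cells transiently transfected with multiple reporter transcription units carrying chimeric NR-Gal4 proteins acting on GAL4-UAS reporters; compound exposure 24 h. Reporter mRNA quantified by RT-PCR, 6-FAM labelling, HpaI digestion and capillary electrophoresis; gain of signal versus DMSO.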

[11] = target: Hepatocyte nuclear factor 4-alpha (Homo sapiens) (UniProt P41235); test: ATG_HNF4a_TRANS: Attagene TRANS-FACTORIAL HepG2 Assay for human Hepatocyte Nuclear Factor 4 alpha (HNF4a) (AID 2282982); conditions: HepG2 HNF4a transactivation reporter, mRNA readout
Hepatocyte nuclear factor 4-alpha (Homo sapiens), sequence (P41235 whole entry, looked up, the tested form may be a part): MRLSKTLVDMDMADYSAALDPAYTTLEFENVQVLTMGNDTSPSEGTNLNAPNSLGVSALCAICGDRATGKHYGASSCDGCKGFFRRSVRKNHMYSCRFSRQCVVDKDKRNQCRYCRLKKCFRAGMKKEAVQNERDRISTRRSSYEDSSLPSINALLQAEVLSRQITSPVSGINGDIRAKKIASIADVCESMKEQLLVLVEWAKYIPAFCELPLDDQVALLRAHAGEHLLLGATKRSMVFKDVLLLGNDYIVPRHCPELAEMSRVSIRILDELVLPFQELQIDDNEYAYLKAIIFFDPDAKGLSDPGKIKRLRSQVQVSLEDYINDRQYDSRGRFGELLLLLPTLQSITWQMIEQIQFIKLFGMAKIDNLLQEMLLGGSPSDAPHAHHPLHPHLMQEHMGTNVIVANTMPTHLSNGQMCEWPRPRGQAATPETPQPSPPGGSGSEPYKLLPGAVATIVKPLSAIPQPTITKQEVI
In short: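 HepG2 cells transiently transfected with multiplexed GAL4-UAS reporter units responsive to chimeric NR-GAL4 proteins; compound exposure 24 h. Reporter mRNA quantified by RT-PCR, 6-FAM labelling, HpaI digestion and capillary electrophoresis; gain of signal versus DMSO baseline.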

[12] = ATG_M_06_TRANS: Attagene TRANS-FACTORIAL HepG2 Assay for M06 Transcription Factor (Internal Marker) (AID 2282983); conditions: HepG2 Attagene TRANS M06 internal marker reporter;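 also: reporter transcript level by RT-PCR then capillary electrophoresis fluorescence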
In short: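 Internal-marker background readout from a multiplexed TRANS reporter system in HepG2; 24 h dosing; mRNA induction quantified by RT-PCR plus capillary electrophoresis fluorescence; DMSO as negative control and baseline.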

[13] = ATG_M_32_TRANS: Attagene TRANS-FACTORIAL HepG2 Assay for M32 Transcription Factor (Internal Marker) (AID 2282984); conditions: HepG2 Attagene TRANS M32 internal marker reporter
In short: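 HepG2 cells transiently transfected with multiple GAL4-UAS reporter transcription units, dosed for 24 hours; reporter mRNA quantified by RT-PCR, 6-FAM primer extension, HpaI digestion and capillary electrophoresis. Gain-of-signal fitted versus DMSO baseline; internal background-control marker.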

[14] = target: Nuclear receptor subfamily 4 group A member 2 (Homo sapiens) (UniProt P43354); test: ATG_NURR1_TRANS: Attagene TRANS-FACTORIAL HepG2 Assay for human Nuclear Receptor Related Protein 1 (NURR1) (AID 2282985); conditions: HepG2 Attagene TRANS reporter, mRNA readout
Nuclear receptor subfamily 4 group A member 2 (Homo sapiens), sequence (P43354 whole entry, looked up, the tested form may be a part): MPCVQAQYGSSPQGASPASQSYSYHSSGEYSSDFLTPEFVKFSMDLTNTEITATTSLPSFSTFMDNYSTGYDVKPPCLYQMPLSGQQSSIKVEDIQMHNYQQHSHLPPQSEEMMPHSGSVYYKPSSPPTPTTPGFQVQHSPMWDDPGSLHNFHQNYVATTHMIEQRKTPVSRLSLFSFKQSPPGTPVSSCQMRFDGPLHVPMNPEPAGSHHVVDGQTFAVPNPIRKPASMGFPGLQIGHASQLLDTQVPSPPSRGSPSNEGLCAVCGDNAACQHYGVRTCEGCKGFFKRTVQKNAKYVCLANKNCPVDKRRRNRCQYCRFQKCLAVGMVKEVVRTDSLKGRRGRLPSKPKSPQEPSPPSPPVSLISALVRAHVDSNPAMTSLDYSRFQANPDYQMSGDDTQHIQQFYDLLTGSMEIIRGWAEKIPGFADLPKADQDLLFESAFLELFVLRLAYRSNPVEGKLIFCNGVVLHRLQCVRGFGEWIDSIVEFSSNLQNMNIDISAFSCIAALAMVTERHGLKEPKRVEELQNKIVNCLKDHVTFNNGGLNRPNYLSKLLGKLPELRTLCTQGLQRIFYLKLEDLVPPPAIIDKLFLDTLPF
In short: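 HepG2 cells transiently transfected with GAL4-UAS reporter units and chimeric NR-Gal4 constructs; chemical exposure 24 h. Reporter mRNA quantified by RT-PCR, fluorescent labelling and capillary electrophoresis; gain of signal fitted relative to DMSO baseline.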

[15] = target: Transcriptional activator Myb (Homo sapiens) (UniProt P10242); test: ATG_Myb_CIS: Attagene CIS-FACTORIAL HepG2 Assay for human Myeloblastosis (Myb) Proto-Oncogene Transcription Factor (AID 2282986; active = hit-call score of the fitted dose curve at least 0.9, where 1 is the maximum; inactive = score below 0.9); conditions: HepG2 Attagene CIS-FACTORIAL Myb reporter transcription; actives raise or lower the signal
Transcriptional activator Myb (Homo sapiens), sequence (P10242 whole entry, looked up): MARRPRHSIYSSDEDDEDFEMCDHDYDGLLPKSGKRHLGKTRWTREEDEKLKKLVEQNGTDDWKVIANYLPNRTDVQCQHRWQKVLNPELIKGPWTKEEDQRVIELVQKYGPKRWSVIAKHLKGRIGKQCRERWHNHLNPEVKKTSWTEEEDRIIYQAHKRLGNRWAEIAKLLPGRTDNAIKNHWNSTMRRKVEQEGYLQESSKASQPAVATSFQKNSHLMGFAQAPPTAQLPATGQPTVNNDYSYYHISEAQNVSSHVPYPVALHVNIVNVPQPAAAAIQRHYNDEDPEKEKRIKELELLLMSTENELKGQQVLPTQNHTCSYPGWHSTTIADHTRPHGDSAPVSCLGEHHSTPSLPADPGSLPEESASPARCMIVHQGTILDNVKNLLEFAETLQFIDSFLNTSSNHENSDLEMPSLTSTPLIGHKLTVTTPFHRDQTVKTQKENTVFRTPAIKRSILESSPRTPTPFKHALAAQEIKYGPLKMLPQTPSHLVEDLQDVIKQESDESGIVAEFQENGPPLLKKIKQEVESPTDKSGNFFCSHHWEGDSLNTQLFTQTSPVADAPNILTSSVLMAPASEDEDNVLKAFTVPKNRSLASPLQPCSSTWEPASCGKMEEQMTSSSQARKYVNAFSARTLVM
In short: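 In this HepG2 transient-transfection format, cis-regulated reporter mRNA is quantified 24 h post-dosing by RT-PCR with capillary electrophoresis, fitted bidirectionally to DMSO baseline.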

[16] = ATG_GAL4_TRANS: Attagene TRANS-FACTORIAL HepG2 Assay for GAL4 (Internal Marker) (AID 2282976); conditions: HepG2 Attagene TRANS GAL4 internal marker reporter
In short: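 Liver HepG2 line bearing multiplexed GAL4-UAS reporter constructs; 24 h chemical treatment. Transcripts were quantified as fluorescent fragments on capillary electrophoresis after RT-PCR and HpaI cut, with activity fitted upward from DMSO.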

[17] = target: Bile acid receptor (Homo sapiens) (UniProt Q96RI1); test: ATG_FXR_TRANS: Attagene TRANS-FACTORIAL HepG2 Assay for Farnesoid X Receptor (FXR) (AID 2282979); conditions: HepG2 Attagene TRANS FXR-GAL4 reporter transcription;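 also: hits raise reporter mRNA above DMSO so AC50 marks FXR activation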
Bile acid receptor (Homo sapiens), sequence (Q96RI1 whole entry, looked up, the tested form may be a part): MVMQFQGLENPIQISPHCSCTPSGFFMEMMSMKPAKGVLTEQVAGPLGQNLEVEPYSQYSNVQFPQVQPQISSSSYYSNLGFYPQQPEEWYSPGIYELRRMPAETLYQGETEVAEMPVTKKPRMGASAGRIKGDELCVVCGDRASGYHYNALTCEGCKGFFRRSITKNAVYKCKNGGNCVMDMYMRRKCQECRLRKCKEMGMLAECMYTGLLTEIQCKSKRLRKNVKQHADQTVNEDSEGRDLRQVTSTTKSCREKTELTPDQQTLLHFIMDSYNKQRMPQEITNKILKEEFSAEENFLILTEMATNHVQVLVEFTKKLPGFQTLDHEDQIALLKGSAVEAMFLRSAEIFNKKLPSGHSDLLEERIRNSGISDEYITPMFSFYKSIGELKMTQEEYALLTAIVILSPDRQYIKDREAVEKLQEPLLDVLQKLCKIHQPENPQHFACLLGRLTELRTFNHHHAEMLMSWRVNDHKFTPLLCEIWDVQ
In short: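 After 24 h chemical treatment of transfected HepG2 cells, GAL4-UAS reporter transcripts driven by an exogenous FXR-GAL4 fusion were measured by RT-PCR and capillary electrophoresis. Increases over DMSO were fitted.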

[18] = target: Nuclear receptor subfamily 1 group I member 3 (Homo sapiens) (UniProt Q14994); test: ATG_CAR_TRANS: Attagene TRANS-FACTORIAL HepG2 Assay for human Constitutive Androstane Receptor (CAR) (AID 2282969); conditions: HepG2 Attagene TRANS-FACTORIAL CAR reporter;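 also: activators raise reporter mRNA above DMSO so AC50 marks induction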
Nuclear receptor subfamily 1 group I member 3 (Homo sapiens), sequence (Q14994 whole entry, looked up, the tested form may be a part): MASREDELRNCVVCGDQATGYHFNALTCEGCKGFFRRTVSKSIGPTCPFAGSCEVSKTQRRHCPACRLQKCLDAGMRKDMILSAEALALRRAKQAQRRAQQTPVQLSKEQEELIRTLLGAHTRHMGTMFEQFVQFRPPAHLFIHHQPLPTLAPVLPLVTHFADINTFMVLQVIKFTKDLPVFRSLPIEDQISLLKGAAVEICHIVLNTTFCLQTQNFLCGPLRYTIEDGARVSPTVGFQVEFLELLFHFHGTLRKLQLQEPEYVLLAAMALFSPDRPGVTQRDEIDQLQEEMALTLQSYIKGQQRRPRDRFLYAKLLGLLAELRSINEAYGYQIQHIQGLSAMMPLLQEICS
In short: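 HepG2 cells transiently transfected with multiplexed GAL4-UAS reporter units expressing chimeric NR-Gal4 proteins; compound exposure 24 h. Reporter mRNA measured by RT-PCR, 6-FAM labelling, HpaI digestion and capillary electrophoresis; gain-of-signal fitted against DMSO baseline.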

[19] = target: Androgen receptor (Homo sapiens) (UniProt P10275); test: ATG_AR_TRANS: Attagene TRANS-FACTORIAL HepG2 Assay for human Androgen Receptor (AR) (AID 2282973); conditions: HepG2 Attagene TRANS-FACTORIAL AR reporter transcription
In short: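 Chimeric nuclear receptor–Gal4 activity was assessed in human HepG2 hepatocytes after 24 h chemical dosing. Induced reporter mRNA was detected via labelled RT-PCR fragments on capillary electrophoresis, and gain of signal was analysed against DMSO.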

Measured: AC50

CCOC(=O)COc1cc(-c2nn(C)c(OC(F)F)c2Cl)c(F)cc1Cl
not listed: [16] | [17] | [18] | [19]
inactive: all other assays above

CCCOCC(=Nc1ccc(Cl)cc1C(F)(F)F)n1ccnc1
not listed: [6] | [7] | [8] | [9] | [14] | [18] | [19]
inactive: all other assays above

COc1cccc(C(=O)NN(C(=O)c2cc(C)cc(C)c2)C(C)(C)C)c1C
inactive: [1] | [2] | [4] | [7] | [17] | [12] | [15]
active: [3] 1.94 µM

FC(F)C(F)(F)OCC(Cn1cncn1)c1ccc(Cl)cc1Cl (stereo unspecified)
inactive: [1] | [2] | [5] | [10] | [12] | [14] | [15]
active: [3] 37.3 µM | [4] 75.8 µM

CCC(=NOC/C=C/Cl)C1=C(O)CC(C2CCOCC2)CC1=O (stereo unspecified)
not listed: [6] | [12] | [14] | [16] | [17] | [18] | [19]
inactive: all other assays above

CCCCOC(=O)c1ccccc1C(=O)O
not listed: [3] | [6] | [7] | [8] | [12] | [14] | [16] | [17]
inactive: all other assays above

CN(C)NC(=O)CCC(=O)O
inactive: [1] | [2] | [3] | [4] | [9] | [10] | [12] | [13] | [14] | [15]

CN(C)[C@@H]1C(=O)C(C(N)=O)=C(O)[C@@]2(O)C(=O)C3=C(O)c4c(O)cccc4[C@@](C)(O)[C@H]3[C@H](O)[C@@H]12
not listed: [3] | [7] | [8] | [17] | [18] | [19]
inactive: all other assays above

CC(=NC#N)N(C)Cc1ccc(Cl)nc1
not listed: [5] | [6] | [7] | [8] | [16] | [17] | [18] | [19]
inactive: all other assays above

CCOC(=O)CC(SP(=O)(OC)OC)C(=O)OCC (stereo unspecified)
inactive: [1] | [2] | [18] | [4] | [5] | [8] | [9] | [10] | [15]

CNC(=O)ON=C(C)SC
not listed: [6] | [7] | [12] | [14] | [16] | [17] | [18] | [19]
inactive: all other assays above

C=C(C)[C@H]1Cc2c(ccc3c2O[C@@H]2COc4cc(OC)c(OC)cc4[C@@H]2C3=O)O1
active: [4] 0.0204 µM
inactive: [1] | [2] | [18] | [7] | [9] | [10] | [11] | [12] | [15]

CSC1=N[C@@](C)(c2ccccc2)C(=O)N1Nc1ccccc1
active: [3] 24.3 µM
not listed: [5] | [6] | [7] | [16] | [17] | [18] | [19]
inactive: all other assays above

CCOP(=S)(OCC)Oc1ccc([N+](=O)[O-])cc1
inactive: [1] | [2] | [18] | [4] | [8] | [10] | [11] | [12] | [14] | [15]

CCOP(=O)(OCC)Oc1cc(C)nc(C(C)C)n1
inactive: [1] | [2] | [4] | [12] | [13] | [14] | [15]

CCNc1nc(Cl)nc(NC(C)(C)C#N)n1
not listed: [3] | [6] | [7] | [12] | [16] | [17] | [19]
inactive: all other assays above

COc1ccc(C(=CC(=O)N2CCOCC2)c2ccc(Cl)cc2)cc1OC
active: [3] 11.4 µM
not listed: [6] | [8] | [13] | [14] | [18]
inactive: all other assays above

CCOP(=S)(OCC)Oc1cc(C)nc(C(C)C)n1
inactive: [1] | [2] | [18] | [4] | [8] | [9] | [10] | [12] | [14] | [15]
